This note sets out measurements from PubChem BioAssay (NCATS).

Results filed as inconclusive are left out. Entries that show only a call come without a potency. Calls of active or inactive are those of the source. The call rests on the fitted dose curve; in most records, active means well fitted inhibition curve with a large enough effect; inconclusive means small, poorly fitted or top-dose-only effect; inactive means flat fitted curve, though single readings scatter.
Potency means the concentration at half of the fitted maximal effect.

In this test the test system is DIV14. In words: qHTS profiling for inhibitors of Plasmodium falciparum proliferation (AID 504749). Further: nearly all actives have a fitted effect of over 60% in size. The following applies: P. falciparum in erythrocytes, SYBR Green DNA, 72 h; series mostly up to 28.7 µM. A digest of the protocol: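 Readout was DNA-dye fluorescence from lysed cultures, ex 485/em 535 nm. Parasitized red cells had grown 72 h with compound; data scaled between 0.29 uM artemisinin and DMSO wells and corrected using vehicle-only plates.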
In the case of `N=C(N)N1CCc2ccccc2C1`, the Potency result is “inactive”.
As to `COc1cc(C(=O)N2CCCCCCC2)cc(OC)c1OC`, the Potency result is “inactive”.
To `Cc1cccc(C)c1NC(=O)c1ccccc1C(=O)O` belongs “inactive”.
Take `CC(=O)NCCCCCC(=O)O`: the Potency result was “inactive”.
The result for `O=C1C(=O)c2ccccc2C(O)=C1C1CCC(c2ccc(Cl)cc2)CC1` (stereo not given) reads 0.0064 µM (active); that for `Cc1cccc(C)c1NC(=O)CN1CCCC1`, “inactive”; that for `CCOC(=O)c1c(N)sc2c1CCN(Cc1ccccc1)C2`, 2.69 µM (active).
The result for `CC(C)NCC(O)c1ccc2ccccc2c1` (stereo not given) reads 6.75 µM (active); that for `NC(N)=NCc1cccc(I)c1`, “inactive”; that for `CC(C)(C)CC(C)(C)c1ccc(O)c(-n2nc3ccccc3n2)c1`, 13.5 µM (active).
